Measurements taken from PubChem BioAssay.
Activity calls are given as the source filed them. Unless noted, how the calls were made is not given here.

Assays:
[1] = tested on: Wnt5a (protein binding on small-molecule microarray); test: small molecules binding Wnt5a protein – biophysical, small-molecule microarray, 635/667 nm fluorescence, primary screen (AID 1142); conditions: 635 nm fluorescence, higher = more signal;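 further: fluorescence read at 667 nm with signal to noise per printed feature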
[2] = ATP-based viability of Huh7 replicon cells – cell-based, CellTiter-Glo luminescence, basal, 48 h, cytotoxicity control for HCV replication inhibitor project, primary screen (AID 1143); conditions: higher = more signal, called active from +8 up or from −8 down;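 further: Huh7 hepatoma cells carrying a hepatitis C replication reporter with no stimulus; test concentration not given here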
[3] = Pseudomonas biofilm growth suppression – PAO1 strain, BacTiter-Glo luminescence, LB-PBS, primary screen (AID 1144); conditions: P. aeruginosa PAO1 biofilm, 12 h, higher = more signal
[4] = basal CRE-LacZ reporter activity in PC12 – cell-based, unstimulated, primary screen (AID 1145); conditions: no forskolin, luminescence, 4.5 h, higher = more signal, called active from +8 up or from −8 down
[5] = forskolin-driven CRE-LacZ activity in PC12 – cell-based, CRE-LacZ reporter, forskolin-stimulated, primary screen (AID 1146); conditions: luminescence, 4.5 h, higher = more signal, called active from +8 up or from −8 down;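 further: PC12 cells with 6xCRE LacZ reporter stimulated by forskolin 10 µM; beta-galactosidase reporter signal reflecting CREB driven transcription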
[6] = molecular target: Streptavidin (Streptomyces avidinii) (UniProt P22629); test: compounds binding control protein streptavidin – biophysical, small-molecule microarray, 635/667 nm fluorescence, artefact control for SMM compound annotation, primary screen (AID 1147); conditions: higher = more signal;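 further: signal reflects streptavidin binding to arrayed compounds as a control protein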
[7] = probe aInhba binding on compound microarray – biochemical, small-molecule microarray, 635/667 nm fluorescence, primary screen (AID 1148); conditions: higher = more signal;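 further: score merges 667nm spot fluorescence with signal-to-noise for antibody binding to printed compounds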
[8] = molecular target: Torsin-1A (Homo sapiens) (UniProt O14656); test: TOR1A wild-type binding on microarray – cell lysate, small-molecule microarray, lysate, 635/667 nm, primary screen (AID 1149); conditions: COS7 hTOR1A-WT lysate, 635 nm fluorescence, higher = more signal
[9] = molecular target: Torsin-1A (Homo sapiens) (UniProt O14656); test: torsin A mutant lysate binding on microarrays – cell lysate, small-molecule microarray, COS7 lysate, 635/667 nm fluorescence, primary screen (AID 1150); conditions: COS7 hTOR1A mutant lysate, 635 nm fluorescence, higher = more signal;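 further: score pools 667 nm emission and signal to noise measuring lysate protein binding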
[10] = tested on: Sonic hedgehog protein (Shh); test: Sonic hedgehog microarray binding compounds – biochemical, small-molecule microarray, 635/667 nm fluorescence, primary screen (AID 1151); conditions: 635 nm fluorescence, higher = more signal;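 further: Shh protein binding to compounds spotted on small-molecule microarray slides; score combines spot fluorescence intensity with signal-to-noise across triplicate slides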
[11] = optical density shifts of acrAB sulA E. coli – strain DRC41, OD650, 48 h, E. coli filamentation inducer project, primary screen (AID 1152); conditions: higher = more signal, called active from +8 up or from −8 down;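 further: E. coli MC1000 strain DRC41 lacking acrAB efflux pump and sulA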
[12] = probe aLefty1 binding on compound microarray – biochemical, small-molecule microarray, 635/667 nm fluorescence, primary screen (AID 1153); conditions: higher = more signal;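 further: score merges spot fluorescence with signal-to-noise ratio from the scanned slide images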
[13] = plasmodial surface anion channel blockers, osmotic lysis – cell-based, P. falciparum Indochina, OD700, 1 h, primary screen (AID 1154); conditions: P. falciparum Indochina infected RBC osmotic lysis, higher = more signal, called active from +8 up or from −8 down
[14] = plasmodial surface anion channel blockers, osmotic lysis – cell-based, P. falciparum Indochina, OD700, 2 h, primary screen (AID 1155);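 further: lysis reports solute entry through the parasite surface anion channel PSAC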; conditions: P. falciparum Indochina infected erythrocytes, higher = more signal, called active from +8 up or from −8 down
[15] = changes in parasitized red cell lysis, either direction – P. falciparum Indochina, OD700, 3 h, PSAC antagonist project, primary screen (AID 1156); conditions: P. falciparum-infected erythrocytes, osmotic lysis, higher = more signal, called active from +8 up or from −8 down
[16] = plasmodial surface anion channel blockers, osmotic lysis – cell-based, P. falciparum Indochina, OD700, 18 h, primary screen (AID 1157); conditions: P. falciparum Indochina infected erythrocytes, osmotic lysis OD700, 18 h; higher = more signal, called active from +8 up or from −8 down
[17] = S6 kinase pathway phospho-S6 level changes – cell-based, A549, cytoblot, luminescence, serum-stimulated, primary screen (AID 1158); conditions: 5 h, higher = more signal;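 further: serum-stimulated A549 lung adenocarcinoma cells; signal is phosphorylated S6 detected by cytoblot immunostaining with HRP secondary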
[18] = molecular target: NADPH oxidase 2 (Homo sapiens) (UniProt P04839); test: compounds shifting NOX2 Amplex Red fluorescence – cell-based, HEK293-NOX2, PMA-stimulated, NOX inhibitor project, primary screen (AID 1159); conditions: 45 min, higher = more signal, called active from +8 up or from −8 down; further: test concentration not given here
[19] = molecular target: NADPH oxidase 4 (Homo sapiens) (UniProt Q9NPH5); test: compounds shifting NOX4 Amplex Red fluorescence – cell-based, HEK293-NOX4, tetracycline-induced, NOX inhibitor project, primary screen (AID 1160); conditions: HEK293-NOX4, Amplex Red H2O2 fluorescence, 45 min; higher = more signal, called active from +8 up or from −8 down
[20] = molecular target: NADPH oxidase 5 (Homo sapiens) (UniProt Q96PH1); test: compounds shifting NOX5 Amplex Red fluorescence – cell-based, HEK293-NOX5, NOX inhibitor project, primary screen (AID 1161); conditions: HEK293-NOX5, ionomycin, 45 min, higher = more signal
NADPH oxidase 5 (Homo sapiens), sequence (Q96PH1 whole entry, looked up): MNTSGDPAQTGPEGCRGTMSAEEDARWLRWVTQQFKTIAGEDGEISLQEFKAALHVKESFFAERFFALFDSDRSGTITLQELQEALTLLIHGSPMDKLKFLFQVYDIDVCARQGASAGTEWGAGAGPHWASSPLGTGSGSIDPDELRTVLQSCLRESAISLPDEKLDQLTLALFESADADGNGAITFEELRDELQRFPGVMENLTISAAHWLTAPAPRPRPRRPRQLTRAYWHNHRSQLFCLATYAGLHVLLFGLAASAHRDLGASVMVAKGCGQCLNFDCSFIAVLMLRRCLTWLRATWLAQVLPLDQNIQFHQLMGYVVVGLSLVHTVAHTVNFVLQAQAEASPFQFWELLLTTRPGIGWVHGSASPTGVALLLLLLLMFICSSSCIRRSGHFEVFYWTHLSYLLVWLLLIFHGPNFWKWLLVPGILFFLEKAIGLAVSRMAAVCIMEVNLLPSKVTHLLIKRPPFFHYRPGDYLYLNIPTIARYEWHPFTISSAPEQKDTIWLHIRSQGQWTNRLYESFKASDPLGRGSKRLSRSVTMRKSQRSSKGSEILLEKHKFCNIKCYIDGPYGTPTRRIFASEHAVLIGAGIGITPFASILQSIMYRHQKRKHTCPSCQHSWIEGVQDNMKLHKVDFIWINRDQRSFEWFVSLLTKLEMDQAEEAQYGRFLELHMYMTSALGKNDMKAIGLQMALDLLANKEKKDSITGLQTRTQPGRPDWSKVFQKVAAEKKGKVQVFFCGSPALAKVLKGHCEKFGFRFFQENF

NADPH oxidase 2 (Homo sapiens), sequence (P04839 whole entry, looked up): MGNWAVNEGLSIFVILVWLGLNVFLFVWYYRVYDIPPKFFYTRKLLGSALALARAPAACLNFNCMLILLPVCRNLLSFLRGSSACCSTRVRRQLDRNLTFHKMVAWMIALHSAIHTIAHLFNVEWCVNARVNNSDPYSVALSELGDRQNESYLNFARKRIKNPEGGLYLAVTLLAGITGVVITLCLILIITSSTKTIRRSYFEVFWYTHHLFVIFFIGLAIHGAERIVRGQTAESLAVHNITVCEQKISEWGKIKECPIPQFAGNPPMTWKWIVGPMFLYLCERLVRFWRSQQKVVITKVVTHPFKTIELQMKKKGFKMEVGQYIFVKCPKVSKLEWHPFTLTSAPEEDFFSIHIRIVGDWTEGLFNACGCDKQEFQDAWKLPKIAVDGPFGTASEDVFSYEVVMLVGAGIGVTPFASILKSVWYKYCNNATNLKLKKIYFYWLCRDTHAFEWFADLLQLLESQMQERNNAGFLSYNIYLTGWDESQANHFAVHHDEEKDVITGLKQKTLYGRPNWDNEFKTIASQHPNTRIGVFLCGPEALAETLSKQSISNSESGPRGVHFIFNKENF
Streptavidin (Streptomyces avidinii), sequence (P22629 whole entry, looked up): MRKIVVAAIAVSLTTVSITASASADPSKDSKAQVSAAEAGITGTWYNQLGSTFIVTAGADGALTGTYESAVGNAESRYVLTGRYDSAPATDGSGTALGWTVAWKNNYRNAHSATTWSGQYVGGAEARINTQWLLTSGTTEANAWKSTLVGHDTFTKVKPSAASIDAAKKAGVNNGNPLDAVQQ
Torsin-1A (Homo sapiens), sequence (O14656 whole entry, looked up): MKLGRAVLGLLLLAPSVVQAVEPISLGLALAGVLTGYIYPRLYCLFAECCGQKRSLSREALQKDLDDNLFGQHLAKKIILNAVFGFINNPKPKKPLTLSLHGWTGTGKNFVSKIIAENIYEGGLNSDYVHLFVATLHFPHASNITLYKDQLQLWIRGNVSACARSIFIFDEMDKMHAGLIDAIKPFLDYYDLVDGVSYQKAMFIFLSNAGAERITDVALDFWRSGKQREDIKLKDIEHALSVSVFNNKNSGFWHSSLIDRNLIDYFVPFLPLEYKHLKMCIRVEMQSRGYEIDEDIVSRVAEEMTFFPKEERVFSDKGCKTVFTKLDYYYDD
NADPH oxidase 4 (Homo sapiens), sequence (Q9NPH5 whole entry, looked up): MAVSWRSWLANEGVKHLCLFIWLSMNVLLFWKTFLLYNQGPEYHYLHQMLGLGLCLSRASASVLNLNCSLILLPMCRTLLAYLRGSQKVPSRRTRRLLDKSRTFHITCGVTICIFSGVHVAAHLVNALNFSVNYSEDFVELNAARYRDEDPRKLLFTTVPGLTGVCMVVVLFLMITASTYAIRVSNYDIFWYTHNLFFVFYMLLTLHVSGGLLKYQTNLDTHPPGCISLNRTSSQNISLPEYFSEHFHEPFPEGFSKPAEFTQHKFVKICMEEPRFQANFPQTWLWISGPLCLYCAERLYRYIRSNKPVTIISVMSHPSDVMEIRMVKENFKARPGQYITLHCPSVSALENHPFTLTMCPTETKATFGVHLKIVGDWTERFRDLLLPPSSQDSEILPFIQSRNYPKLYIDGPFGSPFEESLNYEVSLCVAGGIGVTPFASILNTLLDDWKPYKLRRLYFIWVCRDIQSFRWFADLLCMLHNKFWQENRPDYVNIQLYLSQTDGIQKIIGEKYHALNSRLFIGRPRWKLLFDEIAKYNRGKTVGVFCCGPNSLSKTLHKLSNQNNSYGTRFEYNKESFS

| SMILES | composite z-score [1] | z-score [2] | z-score [3] | z-score [4] | z-score [5] | composite z-score [6] | composite z-score [7] | composite z-score [8] | composite z-score [9] | composite z-score [10] | z-score [11] | composite z-score [12] | z-score [13] | z-score [14] | z-score [15] | z-score [16] | z-score [17] | z-score [18] | z-score [19] | z-score [20] |
| --- | --- | --- | --- | --- | --- | --- | --- | --- | --- | --- | --- | --- | --- | --- | --- | --- | --- | --- | --- | --- |
| CCOC(=O)[C@H](CC(C)C)NC(=O)CCC1CC(OC(=O)NCc2cccc3ccccc23)CC2(CCCC(COC(=O)NCCc3ccccc3OC)O2)O1 (stereo not given in full) | -0.0588 | -1.86 (inactive) | 0.6 (inactive) | -0.44 (inactive) | 0.0744 (inactive) | 0.556 | -0.217 | 0.203 | 0.408 | 1.07 | -0.596 (inactive) | -0.147 | -1.28 (inactive) | -0.0901 (inactive) | -0.868 (inactive) | 0.298 (inactive) | 0.0059 | 0.527 (inactive) | 0.69 (inactive) | 1.02 |
| C=CC[C@@H]1C=C[C@H](ON=C2c3cc(OC)ccc3O[C@H](c3cccc(OC)c3)[C@H]2O)[C@@H](CO)O1 | -0.0596 | -0.375 (inactive) | 0.0436 (inactive) | 5.59 (inactive) | 0.442 (inactive) | 0.0285 | -0.182 | -0.0807 | -0.129 | 0.723 | 0.97 (inactive) | -0.0011 | 2.12 (inactive) | 0.637 (inactive) | 0.562 (inactive) | 0.49 (inactive) | -0.171 | -0.334 (inactive) | 0.593 (inactive) | 0.021 |
| CCOC(=O)[C@H](CC(C)C)NC(=O)CCC1CC(OC(=O)NCc2cccc3ccccc23)CC2(CCCC(COC(=O)NCCN3CCOCC3)O2)O1 (stereo not given in full) | 0.201 | -0.293 (inactive) | -0.677 (inactive) | -0.164 (inactive) | 1.14 (inactive) | 0.308 | -0.0494 | 0.0423 | 0.765 | 0.717 | -2.17 (inactive) | -0.275 | -0.839 (inactive) | -0.655 (inactive) | -2.08 (inactive) | -0.709 (inactive) | 0.0369 | 0.428 (inactive) | 0.647 (inactive) | -0.0177 |
| COc1ccc([Si](C)(C)[C@@H]2[C@@H](CC(=O)N3CCC[C@H]3CO)O[C@]3(C(=O)N(Cc4cccc(N5CCC5=O)c4)c4ccccc43)[C@H]2C)cc1 | -0.071 | -3.38 (inactive) | -1.54 (inactive) | 0.772 (inactive) | -0.662 (inactive) | 1.56 | 0.3 | 0.511 | 0.413 | 2 | 0.313 (inactive) | 0.792 | 4.64 (inactive) | 0.838 (inactive) | -0.745 (inactive) | 0.496 (inactive) | -0.0355 | 2.1 (inactive) | 1.29 (inactive) | 4.02 |
| COC(=O)C1=CCC(c2cccc(Cl)c2)O1 (stereo not given) | -0.241 | -4.35 (inactive) | -1.52 (inactive) | 0.388 (inactive) | -0.551 (inactive) | -0.0713 | 0.0742 | 0.0026 | -0.58 | -0.534 | -0.367 (inactive) | -0.0111 | 11.4 (active) | -0.39 (inactive) | 0.784 (inactive) | -0.963 (inactive) | 0.61 | -3.94 (inactive) | -1.6 (inactive) | -4.15 |
| C#C[C@@H]1Oc2ccccc2S(=O)(=O)N2CCC[C@H]12 | 0.0869 | 0.299 (inactive) | 0.405 (inactive) | 1.58 (inactive) | 0.14 (inactive) | 0.261 | -0.154 | -0.0705 | 0.0535 | 0.101 | -1.16 (inactive) | 0.149 | 0.217 (inactive) | 0.676 (inactive) | -0.0722 (inactive) | 0.107 (inactive) | -0.222 | 0.0921 (inactive) | -1.48 (inactive) | -0.194 |
| CCCNC(=O)OC[C@H]1O[C@H](CCON=CC[C@@H]2C=C[C@H](OC(C)=O)[C@@H](COC(C)=O)O2)C=C[C@@H]1Oc1ccc(OC)cc1 | 0.371 | 0.0377 (inactive) | 0.348 (inactive) | 0.345 (inactive) | 0.391 (inactive) | 0.0822 | -0.128 | -0.475 | 0.0275 | 0.535 | -0.413 (inactive) | -0.145 | 1.6 (inactive) | 0.405 (inactive) | 0.126 (inactive) | 0.392 (inactive) | -0.397 | -1.02 (inactive) | 0.143 (inactive) | -1.07 |
| CC(C)NC(=O)[C@@]1(C)c2ccccc2C(=O)N(Cc2cc(F)cc(C(F)(F)F)c2)[C@H]1c1ccc(CO)cc1 | 0.646 | -0.527 (inactive) | -0.699 (inactive) | 0.648 (inactive) | -0.237 (inactive) | 0.0926 | 0.2 | 0.411 | 0.916 | 0.903 | 0.0051 (inactive) | -0.21 | 7.03 (inactive) | 0.429 (inactive) | 0.943 (inactive) | 0.0608 (inactive) | -0.191 | 0.162 (inactive) | 0.696 (inactive) | -0.117 |
